# Source: ChEMBL document CHEMBL1961873, “Compounds: GSK PKIS; Assays: Nanosyn kinase panel” (2012)
# Target: Mitogen-activated protein kinase 3 (Homo sapiens) (UniProt P27361)
# Details: at 0.1 µM
# 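Also: each value is a mean inhibition figure.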
# Sequence of Mitogen-activated protein kinase 3 (Homo sapiens) (P27361 whole entry): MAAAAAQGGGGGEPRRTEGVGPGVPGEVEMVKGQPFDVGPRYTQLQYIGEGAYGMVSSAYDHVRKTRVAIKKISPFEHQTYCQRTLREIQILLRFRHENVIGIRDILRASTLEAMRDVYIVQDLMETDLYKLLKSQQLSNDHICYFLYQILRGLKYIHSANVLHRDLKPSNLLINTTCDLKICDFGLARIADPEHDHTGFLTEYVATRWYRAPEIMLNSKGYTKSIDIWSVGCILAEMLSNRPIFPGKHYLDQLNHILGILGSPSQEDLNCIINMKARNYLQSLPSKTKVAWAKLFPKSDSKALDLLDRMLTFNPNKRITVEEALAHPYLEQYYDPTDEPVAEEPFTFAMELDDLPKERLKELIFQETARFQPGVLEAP
row,Compound,inhibition
1,NS(=O)(=O)c1ccc(-c2ccc3c(NC(=O)C4CC4)n[nH]c3c2)cc1,1.44%
2,CCn1c(-c2nonc2N)nc2c(C#CC(C)(C)O)ncc(OCC3CCNCC3)c21,5.07%
3,CCn1c(-c2nonc2N)nc2c(C#CCN)ncc(OCCCN)c21,-3.01%
4,Nc1nonc1-c1nc2cnccc2n1C1CCCCC1,-0.87%
5,COc1cccc(COc2cc(-n3cnc4ccccc43)sc2C(N)=O)c1,2.69%
6,NS(=O)(=O)c1ccc(N/C=C2\C(=O)Nc3ccc4ncsc4c32)cc1,5.66%
7,Fc1ccc(-c2ncn(C3CCNCC3)c2-c2ccnc(Oc3ccccc3)n2)cc1,2.44%
8,CCn1c(-c2nonc2N)nc2c(C#CC(C)(C)O)nc(O[C@@H](CN)c3ccccc3)cc21,0.9%
9,COc1cc2c(cc1Nc1nc(Nc3ccsc3C(N)=O)c3cc[nH]c3n1)N(C(=O)CN(C)C)CCC2,2.93%
10,Cc1cc(-c2ccco2)cc(C)c1/C=C/c1cncc(-c2nn[nH]n2)c1,3.63%
11,CCn1c(-c2nonc2N)nc2c(C#CC(C)(C)O)ncc(OC[C@@H]3CCCN3)c21,1.69%
12,COc1cc(C=NNc2ncnc3c2cnn3Cc2ccccc2)ccc1O,-2.79%
13,NC(=O)c1sc(-n2cnc3cc(C(F)(F)F)ccc32)cc1OCc1ccccc1Br,3.5%
14,COc1cccc(-n2ncc3c(N/N=C/c4ccncc4)ncnc32)c1,4.96%
